# Test results taken from PubChem BioAssay AID898 (University of Pittsburgh Molecular Library Screening Center, 2007).
# Out of some 140,000 compounds screened, about 220 (0.16%) were called active. For the sample, actives were picked, then their nearest neighbours and some compounds at random. Values without a mark were called inactive. Rule as the data show it: active = inhibition above about 50%; inactive = the rest.
# System: YopH tyrosine phosphatase [Yersinia enterocolitica]
# Assay: YopH tyrosine phosphatase inhibitors, primary screen, biochemical, fluorescence Ex485/Em525 (AID 898)
# Conditions: active compounds read high, concentration not given here
row,Compound,inhibition
1,Cc1ccc2c(CC(=O)NCc3cccs3)coc2c1,-29.9%
2,Cc1ccc2[nH]cc(CCCN3C(=O)c4ccccc4C3=O)c2c1,-23.7%
3,Cc1ccc(NC(=O)CCC(=O)N/N=C/c2ccco2)c(C)c1,-19.1%
4,CC1(C)C2CC=C(/C=N/NC(=O)c3ccc(Cl)cc3)C1C2 (stereo not drawn),-29.6%
5,COc1ccc(Br)cc1CN(C)CC(=O)Nc1cc(Cl)cc(Cl)c1,-5.01%
6,CCOC(=O)c1c(C)[nH]c2c1-c1ccccc1C(=O)C2=O,78.7% (active)
7,O=C(Nc1ccccc1Cc1ccccc1)c1ccc2c(c1)SC1=NS(=O)(=O)CCN12,-31.8%
8,CC(C)(C)C(=O)NC(NC(=S)Nc1ccc(S(N)(=O)=O)cc1)C(Cl)(Cl)Cl (stereo not drawn),-18.5%
9,Cc1ccccc1/[N+]([O-])=C/c1ccncc1,77.8% (active)
10,COc1ccc(OC)c(C(=O)CSc2nnc(-c3cccs3)o2)c1,-17.3%
11,COc1ccc(C)cc1NC(=O)C(OC(=O)c1cccc(S(=O)(=O)N(C)c2ccccc2)c1)c1ccccc1 (stereo not drawn),-35.9%
12,Clc1ccc(C2=CSC3=Nc4cccc5cccc(c45)N23)cc1,76.1% (active)
13,O=C(O)CCS(=O)(=O)c1ccc(-c2ccccc2)cc1,-26.8%
14,Cc1ccc(C(=O)COC(=O)CCCC(=O)NC2CCCCC2)cc1[N+](=O)[O-],-26.3%
15,COc1ccc(/C=C/C(=O)NC(=S)NN2CCCCC2c2cccnc2)cc1 (stereo not drawn),-20.6%
16,COc1ccccc1N1N=C(c2cccs2)CC1c1ccccc1 (stereo not drawn),-12.8%
17,O=C(COc1nc2ccccc2nc1N1CCOCC1)NCC(F)(F)F,-21.6%
18,CCS(=O)(=O)Nc1cccc(-c2cc(-c3ccccc3)c3cc(C)ccc3n2)c1,-8.31%
19,CCc1cccc(CC)c1NC(=O)COc1ccccc1C(=O)c1cc(C#N)c(=O)n(C2CCCCC2)c1,-24.5%
20,CCOc1ccccc1N1CCN(C(=S)Nc2ccc(S(N)(=O)=O)cc2)CC1,-2.91%
21,O=C(NC(CC(=O)N1CCN(c2ccccc2)CC1)c1ccccc1)c1ccccc1Cl (stereo not drawn),-12%
22,COc1ccc(C(CC(=O)c2ccccc2)S(=O)(=O)c2ccccc2)cc1 (stereo not drawn),-12.2%

row,Compound,inhibition
1,Cc1ccccc1C(OCCN(C)C)C1CCCCC1 (stereo not drawn),-18.4%
2,O=C(/C(=C/c1cccc(Cl)c1)c1nc2ccccc2[nH]1)c1ccccc1,-25%
3,CN(C)c1ccnc2sc(C(=O)c3ccccc3)c(N)c12,9.26%
4,COC(=O)c1ccccc1NS(=O)(=O)c1ccc2[nH]c(=O)[nH]c2c1,-13.2%
5,CCOC(=O)c1c(C)[nH]c(=S)c(C#N)c1-c1ccccc1,-37.4%
6,CN(CC(=O)NCCc1ccccc1)S(=O)(=O)c1cnc[nH]1,-21%
7,CC(=O)c1c(O)cc2n(c1=O)-c1ccc(Cl)cc1C2(C)C,-21.9%
8,Cc1ccc(S(=O)(=O)N(CC(=O)Nc2cccc([N+](=O)[O-])c2)Cc2ccc(Cl)cc2)cc1,-31.4%
9,NNc1nc2c(Cl)cccc2s1,-22%
10,Cc1ccc(C(C[N+](=O)[O-])c2c(C)cc3ccccn23)cc1 (stereo not drawn),-23.1%
11,Brc1ccc(C2CC(c3ccccc3)=Nc3ccccc3N2)cc1 (stereo not drawn),-11.5%
12,CC(=O)c1ccc(NC(=S)NC(=O)CC(C)C)cc1,-2.98%
13,S=C(NCCc1ccccc1)NCC1CCCO1 (stereo not drawn),-37.5%
14,Cc1cc(N2CCOCC2)nc(-c2ccc(Br)cc2)n1,5.67%
15,Cc1ccc(C)c(NC(=O)C(OC(=O)c2ccc(C)s2)c2ccccc2)c1 (stereo not drawn),-11.6%
16,CC/C(=N\NC(=O)c1ccccc1Cl)c1ccc(Br)s1,-30%
17,COc1cc(OC)cc(C(=O)N[C@H](C(=O)OCC(=O)NC(C)c2ccccc2)C(C)C)c1 (stereo partly drawn),-27.4%
18,CCOC(=O)c1cccnc1NC(=O)c1ccncc1,-10.3%
19,Cc1cc(SCC(=O)NCCN2C(=O)CSC2=O)nc2ccccc12,-4.76%
20,Cc1cccc(CSc2ccc(-c3cccs3)nn2)c1,-8.04%
21,Cc1ccc(S(=O)(=O)N2CCOCC2)cc1C(=O)NC(=S)N(Cc1ccccc1)C(C)C,-13.5%
22,COc1ccc(-c2nnc(SCC(=O)c3cccs3)o2)c(OC)c1,90.3% (active)

row,Compound,inhibition
1,Cc1coc2c(O)cc3c(c12)OC1(N2CCCCC2)C(=O)NCCCC31 (stereo not drawn),73% (active)
2,N#Cc1c(-c2ccc(F)cc2)cc(C2CC2)nc1SCC(=O)c1cccs1,-21.7%
3,Cc1cc([N+](=O)[O-])ccc1NC(=O)C1CCCO1 (stereo not drawn),-25.6%
4,CCCOc1ccc(NC(=O)C2OC3OC(C)(C)OC3C3OC(C)(C)OC23)cc1 (stereo not drawn),-26.3%
5,CCCC(NC(=O)c1ccco1)c1nc2ccccc2[nH]1 (stereo not drawn),-24.8%
6,Cc1ccc(CCCOC(=O)C[N+]2(C)CCCC2)cc1,-21.4%
7,C=CCNC(=O)/C=C/c1ccc(C(C)C)cc1,-23.5%
8,Cc1ccc(-c2csc(NNC(=O)c3ccccc3)n2)cc1,-36.8%
9,CCN(CC)S(=O)(=O)c1ccc(C)c(NC(=O)COc2ccc(Br)cc2Cl)c1,-2.1%
10,CCCCc1cc2c(s1)CCCC/C2=N/O,-2.52%
11,O=C(NCCC1=CCCCC1)c1ccc(Cl)c([N+](=O)[O-])c1,-21.9%
12,CN(C)c1ccc(/C=N/N(Cc2ccccc2)c2ccccc2)cc1,-23.4%
13,CCC(C)(C(=O)Nc1ccccc1C)N(C(=O)CNC(C)=O)c1ccc(C)cc1 (stereo not drawn),-34.2%
14,COC(C(=O)Nc1ccc(C(C)=O)cc1)c1ccccc1 (stereo not drawn),-28.2%
15,CCOC(=O)C1=C(c2ccc(OC)cc2)C(=O)c2ccccc2C1=O,16.7%
16,O=C(COC(=O)/C=C/c1ccc(S(=O)(=O)N2CCCCCC2)cc1)NCc1ccccc1Cl,-43.5%
17,CCCCOC(=O)c1ccc(NC(c2ccc(C)cc2)P(=O)(OC)OC)cc1 (stereo not drawn),-6.33%
18,O=C(NC1CCCCCC1)c1cccnc1Sc1ccc(Cl)cc1,-17.2%
19,CC(C)c1nccn1S(=O)(=O)c1cc([N+](=O)[O-])ccc1Cl,-25.1%
20,CCCN1C(=O)C(Cc2nc3ccccc3c(=O)n2-c2ccccc2)c2cc(C)ccc21 (stereo not drawn),-10.9%
21,CC(=O)Nc1ccc(C(=O)OCC(=O)Nc2ccc([N+](=O)[O-])cc2C(F)(F)F)cc1,-15.8%
22,Cc1ccccc1Cn1nc(C)c(NC(=O)C(F)(F)F)c1C,-28.6%

row,Compound,inhibition
1,COc1ccc(-n2c(C)cc(C(=O)CSc3nnc(-c4cccs4)o3)c2C)cc1,-23.9%
2,O=c1[nH]c(CN2CCN(S(=O)(=O)c3ccc4c(c3)OCCO4)CC2)nc2sc3c(c12)CCCC3,-8.83%
3,CC(C)Nc1nnc(SCC(=O)c2c[nH]c3ccccc23)s1,-37.7%
4,C/C(=N\NC(=O)c1ccc(CSc2nc(C)cc(C)n2)cc1)C1CCCCC1,-27.2%
5,COc1ccc2c(c1)CC[C@@H]1[C@@H]2CC[C@]2(C)C(=O)CC[C@@H]12,-40.8%
6,Cc1c(NC(=S)Nc2ccccc2)c(=O)n(-c2ccccc2)n1C,-29.6%
7,C/C(=N/NC(=S)Nc1ccccc1)c1ccc2c(c1)OCO2,-22.5%
8,C=CCOc1ccc(/C=N/NC(=O)C(C)Sc2ccccn2)cc1OCC (stereo not drawn),-28.1%
9,CSc1c(SCc2ccccc2)cnn(Cc2ccccc2)c1=O,-31.9%
10,COc1ccc2c(CC(=O)OCC(=O)Nc3ccccc3[N+](=O)[O-])coc2c1,-29.4%
11,O=C(CSc1nnc(SCc2ccc(Cl)cc2)s1)N/N=C/c1ccccc1Cl,-26.2%
12,CCOc1cccc2c1OC1(CCCCC1)N1N=C(c3cccnc3)CC21 (stereo not drawn),-19.2%
13,COC(=O)Cc1csc(/N=C/c2c(O)n(-c3cccc(C(F)(F)F)c3)c(=O)c3ccccc23)n1,-22.8%
14,CCNC(=S)N(CCc1c(C)[nH]c2ccc(C)cc12)Cc1ccco1,-11.6%
15,CCCCCC(=O)Nc1ccc(S(=O)(=O)Nc2ccc(Cl)nn2)cc1,-13.3%
16,Cc1ccc(OCc2nnc(SC3CCc4ccccc4C3=O)n2C)cc1 (stereo not drawn),-10.2%
17,O=C(Nc1nnc(SCc2ccccc2Cl)s1)c1cccc([N+](=O)[O-])c1,-19.7%
18,CCOc1ncccc1C(=O)N(CC)CC(=O)Nc1ccc(NC(C)=O)cc1,-14.7%
19,COc1ccc(OCCNS(=O)(=O)Cc2ccccc2)cc1,-30.4%
20,COc1cccc(-n2c(SCC(=O)c3c[nH]c4ccccc34)nc3ccccc3c2=O)c1,-22.8%
21,CCOc1ccc(Oc2nc(C)cc(OC)n2)nn1,-16%
22,Cc1cc(C(=O)CSc2nc(N)cc(=O)[nH]2)c(C)n1-c1cccc(F)c1,-16.4%
